# Experimental data as given in PubChem BioAssay AID2284368 (EPA ToxCast).
# Records with an inconclusive call do not appear. Calls of active or inactive are those of the source. Rule for the calls: active = hit-call score of the fitted dose curve at least 0.9, where 1 is the maximum; inconclusive = response in the unintended direction; inactive = score below 0.9.
# Molecular target: Estrogen receptor (Homo sapiens) (UniProt P03372)
# Experiment: ATG_hERa_EcoTox2: Attagene TRANS-FACTORIAL EcoTox-2 HepG2 Assay for human Estrogen Receptor (ER)
# Procedure: ATG_EcoTox2 is a cell-based, multiplexed assay created by modifying the existing Attagene TRANS-FACTORIAL system to include a panel of nuclear receptors from some or all the following species: human (Homo sapiens), african clawed frog (Xenopus laevis), rainbow trout (Oncorhynchus mykiss), japanese medaka (Oryzias latipes), and zebrafish (Danio rerio). The ECOTOX2-FACTORIAL format uses HepG2, a human liver cell line, with measurements taken at 24 hours after chemical dosing in a 24-well plate. ATG_hERa_EcoTox2 is one of 29 assay components measured or calculated from the ATG_EcoTox2 assay. It is designed to make measurements of mRNA induction, a form of inducible reporter, as detected with fluorescence intensity signals by Reverse transcription polymerase chain reaction (RT-PCR) and Capillary electrophoresis technology.The assay endpoint ATG_hERa_EcoTox2 was analyzed in the positive analysis fitting direction relative to DMSO as the negative control and baseline of activity. Using a type of inducible reporter, measures of mRNA for gain-of-signal activity can be used to understand the reporter gene at the transcription factor-level as they relate to the gene ER. Furthermore, this assay endpoint can be referred to as a primary readout, because this assay has produced multiple assay endpoints where this one serves a reporter gene function. To generalize the intended target to other relatable targets, this assay endpoint is annotated to the nuclear receptor intended target family, where the subfamily is steroidal.
# Human liver HepG2 cells are transiently transfected with multiple reporter transcription units (MRTUs) in 6-well plates using FuGene 6 reagent (Roche; 3 ml FuGene/1 mg DNA). The MRTU constructs are regulated by a cis-regulating element (promoter). Each RTU expresses a GAL4-UAS that regulates the transcription of a nearby target reporter gene sequence. A major difference between the CIS and TRANS system is that in CIS activities of endogenous TFs are measured, whereas the TRANS assay evaluates changes in activities of exogenous, chimeric NR-Gal4 proteins. […] At the end of 24 hour incubation, total RNA was isolated using TriZol reagent (Invitrogen). The isolated RNA is then reverse-transcribed using oligo(dT) primer and Mo-MLV reverse transcriptase (Invitrogen) with DNAse I (Ambion) treatment for 30 min. The one-tenth of the produced cDNA was amplified by PCR using Taq DNA polymerase (Invitrogen) and two reporter sequence-specific primers. The PCR products were fluorescently labeled by primer extension with 6-arboxyfluorescein (6-FAM) 5'-labeled reporter sequence-specific primer (2 min at 95 C, 20 s at 68 C and 10 min at 72 C) and these products were digested with 5U of HpaI (New England Biolabs) for 2h at 37 C. The fragments were purified using Qiaquick PCR columns (Qiagen), analyzed on an ABI 3130xL genetic analyzer (Applied Biosystems) with peak positions identified by using a set of X-rhodamine (ROX)-labeled MapMarker1000 molecular weight standards (BioVentures). The raw capillary electrophoresis data was processed using Attagraph software (Attagene).
# Sequence of Estrogen receptor (Homo sapiens) (P03372 whole entry, looked up): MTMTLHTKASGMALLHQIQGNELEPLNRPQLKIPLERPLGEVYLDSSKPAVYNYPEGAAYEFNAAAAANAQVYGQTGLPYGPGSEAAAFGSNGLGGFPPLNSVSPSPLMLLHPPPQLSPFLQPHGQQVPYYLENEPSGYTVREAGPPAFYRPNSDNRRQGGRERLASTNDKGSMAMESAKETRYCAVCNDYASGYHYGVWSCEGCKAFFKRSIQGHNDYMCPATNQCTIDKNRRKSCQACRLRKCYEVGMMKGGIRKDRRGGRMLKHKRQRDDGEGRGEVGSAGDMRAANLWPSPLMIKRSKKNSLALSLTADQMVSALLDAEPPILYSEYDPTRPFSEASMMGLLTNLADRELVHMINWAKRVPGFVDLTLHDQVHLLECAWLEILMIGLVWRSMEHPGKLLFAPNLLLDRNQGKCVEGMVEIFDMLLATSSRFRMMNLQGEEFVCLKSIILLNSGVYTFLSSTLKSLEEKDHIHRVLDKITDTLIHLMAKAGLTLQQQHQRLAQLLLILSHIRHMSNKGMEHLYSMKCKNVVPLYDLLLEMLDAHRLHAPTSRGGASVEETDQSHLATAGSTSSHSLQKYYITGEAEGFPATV
Structure (SMILES),AC50,outcome
CC(C)(Oc1ccc(CCNC(=O)c2ccc(Cl)cc2)cc1)C(=O)O,122 µM (active),–
CC(C)OC(=O)C(C)(C)Oc1ccc(C(=O)c2ccc(Cl)cc2)cc1,–,inactive
Cc1c(C)c2c(c(C)c1O)CCC(C)(COc1ccc(CC3SC(=O)NC3=O)cc1)O2 (stereo unspecified),–,inactive
Cc1ccc(C)c(OCCCC(C)(C)C(=O)O)c1,50 µM (active),–
CC(c1cc2ccccc2s1)N(O)C(N)=O (stereo unspecified),50 µM (active),–
C=C(c1ccc(C(=O)O)cc1)c1cc2c(cc1C)C(C)(C)CCC2(C)C,–,inactive
CN(CCOc1ccc(CC2SC(=O)NC2=O)cc1)c1ccccn1 (stereo unspecified),–,inactive
C[C@]12C=CC(=O)C=C1CC[C@@H]1[C@@H]2C(=O)C[C@@]2(C)[C@H]1CC[C@]2(O)C(=O)CO,29.2 µM (active),–
Cc1cccc(Nc2cc(Cl)nc(SCC(=O)O)n2)c1C,–,inactive
C[C@@H]1C[C@H]2[C@@H]3CCC4=CC(=O)C=C[C@]4(C)[C@@]3(F)[C@@H](O)C[C@]2(C)[C@@]1(O)C(=O)COP(=O)(O)O,–,inactive
CC(C)(Oc1ccc(C2CC2(Cl)Cl)cc1)C(=O)O (stereo unspecified),–,inactive
